{
  "source": "PubChem BioAssay (Tox21)",
  "note": "Inconclusive results are not listed. Where a call stands in place of a potency, no number is given. Unmarked numbers belong to inactive results. Active and inactive are the calls of the source. The call rests on the fitted dose curve; in most records, active means well fitted inhibition curve with a large enough effect in the signal ratio in the repeat runs, with a control signal flat; inconclusive means weak or mixed curves, or effect the other way; inactive means flat fitted curve, though single readings scatter; the % refers to the signal ratio. Potency means the concentration at half of the fitted maximal effect.",
  "data": [
    {"molecular_target": "D(2) dopamine receptor (Homo sapiens) (UniProt P14416)", "sequence (P14416 whole entry, looked up)": "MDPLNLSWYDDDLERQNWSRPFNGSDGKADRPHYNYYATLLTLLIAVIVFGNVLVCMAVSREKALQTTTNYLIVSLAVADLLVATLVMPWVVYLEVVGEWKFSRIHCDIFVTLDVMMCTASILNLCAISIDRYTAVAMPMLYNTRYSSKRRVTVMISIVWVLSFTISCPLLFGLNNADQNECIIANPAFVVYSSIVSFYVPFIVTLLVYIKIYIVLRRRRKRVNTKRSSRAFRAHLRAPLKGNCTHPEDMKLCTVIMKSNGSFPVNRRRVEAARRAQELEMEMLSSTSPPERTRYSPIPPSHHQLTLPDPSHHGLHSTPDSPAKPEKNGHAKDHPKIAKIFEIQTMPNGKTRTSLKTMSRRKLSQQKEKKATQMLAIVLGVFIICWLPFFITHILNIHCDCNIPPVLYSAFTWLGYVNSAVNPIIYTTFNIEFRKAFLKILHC", "assay": "Dopamine D2 receptor (DRD2) small molecule antagonists, cell-based qHTS assay (AID 1963595)", "settings": "HEK293-DRD2 cAMP HTRF antagonist mode; series mostly up to 92.4 µM", "procedure,_shortened": "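DRD2-HEK293; 0.1 mM Ro20-1724; cpd 10 min RT; NKH477 200 nM + quinpirole 12 nM, 30 min RT; HTRF cAMP (cAMP-d2/anti-cAMP cryptate), 665/620 nm ratio after 1 h.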", "values": [
      {"molecule": "CCOC(=O)C1=NN(c2ccccc2)C(=O)C1", "Potency": "inactive"},
      {"molecule": "C=C(C)CS(=O)(=O)O", "Potency": "inactive"},
      {"molecule": "O=C(Cl)c1c(Cl)cccc1Cl", "Potency": "inactive"},
      {"molecule": "Cc1ccc2c(c1)CCCN2", "Potency": "inactive"},
      {"molecule": "Cc1nc2ccc(CN(C)c3ccc(C(=O)N[C@@H](CCC(=O)O)C(=O)O)s3)cc2c(=O)[nH]1", "Potency": "inactive"},
      {"molecule": "CCCCCCCCCCCCCOC(=O)CCSCCC(=O)OCCCCCCCCCCCCC", "activity change, negative = inhibition": "-7.07% [at 18.9 µM]"},
      {"molecule": "O=C=NCC1CCCC(CN=C=O)C1", "note": "(stereo not given)", "Potency": "inactive"},
      {"molecule": "OC/C=C/c1ccccc1", "Potency": "inactive"},
      {"molecule": "CC(C)=CC=O", "Potency": "inactive"},
      {"molecule": "CC(=O)c1ccc(C)cc1", "Potency": "inactive"},
      {"molecule": "CCCCCCCCCCCCOC(C)=O", "Potency": "inactive"},
      {"molecule": "CC1=C(C(=O)O)N2C(=O)[C@@H](NC(=O)[C@H](N)C3=CCC=CC3)[C@H]2SC1", "Potency": "inactive"},
      {"molecule": "Oc1cc2ccccc2c2ccccc12", "Potency": "30.6 µM (active)"},
      {"molecule": "CC(C)(C)c1ccc(N)cc1", "Potency": "inactive"},
      {"molecule": "O=C1CCC(=O)N1Cl", "Potency": "inactive"},
      {"molecule": "COc1ccc(CCO)cc1", "Potency": "inactive"},
      {"molecule": "CC(=O)OCC1=C(C(=O)O)N2C(=O)[C@@H](NC(=O)CSc3ccncc3)[C@H]2SC1", "Potency": "inactive"},
      {"molecule": "COC(=O)C(C)=O", "Potency": "inactive"},
      {"molecule": "SC1CCCC1", "Potency": "inactive"},
      {"molecule": "CC(O)CC(C)O", "note": "(stereo not given)", "Potency": "inactive"},
      {"molecule": "CN1C(C)(C)CC(O)CC1(C)C", "Potency": "inactive"},
      {"molecule": "CC(C)CCC(=O)CCC(C)C", "Potency": "inactive"},
      {"molecule": "CCCCCCCCCCCCCCC", "Potency": "inactive"},
      {"molecule": "Nc1ccc2cc(S(=O)(=O)O)cc(O)c2c1N=Nc1ccccc1C(F)(F)F", "Potency": "inactive"},
      {"molecule": "CO/N=C1\\CN(c2nc3c(cc2F)c(=O)c(C(=O)O)cn3C2CC2)CC1CN", "note": "(stereo not given)", "Potency": "inactive"},
      {"molecule": "C=C(C)C(=O)OCCOP(=O)(O)OCCOC(=O)C(=C)C", "Potency": "inactive"},
      {"molecule": "C=C(C)C(=O)OCCOCCOC(=O)C(=C)C", "Potency": "inactive"},
      {"molecule": "CCCC(=O)O[C@]1(C(=O)COC(=O)CC)CC[C@H]2[C@@H]3CCC4=CC(=O)CC[C@]4(C)[C@H]3[C@@H](O)C[C@@]21C", "activity change, negative = inhibition": "-0.509% [at 18.9 µM]"},
      {"molecule": "O=Cc1ccccc1Cl", "Potency": "inactive"},
      {"molecule": "CC(C)=CCCC(C)CC(=O)O", "note": "(stereo not given)", "Potency": "inactive"},
      {"molecule": "CC(C)(COC(=O)c1ccccc1)COC(=O)c1ccccc1", "Potency": "inactive"},
      {"molecule": "CN(C)CCOC(=O)C(c1ccccc1)C1(O)CCCC1", "note": "(stereo not given)", "Potency": "inactive"},
      {"molecule": "CCCC(=O)O[C@]1(C(=O)CO)CC[C@H]2[C@@H]3CCC4=CC(=O)CC[C@]4(C)[C@H]3[C@@H](O)C[C@@]21C", "Potency": "inactive"},
      {"molecule": "CCCCCCCCCCCCCCCC(=O)OCC", "Potency": "inactive"},
      {"molecule": "CC(O)CN", "note": "(stereo not given)", "Potency": "inactive"},
      {"molecule": "O=C(O)Cc1ccc(OCCNC[C@H](O)c2ccccc2)cc1", "Potency": "inactive"},
      {"molecule": "O=C(O)c1c(Cl)ccc(Cl)c1Cl", "Potency": "inactive"},
      {"molecule": "CC(=O)c1ccc([N+](=O)[O-])cc1", "Potency": "inactive"},
      {"molecule": "CCCCCCOC(=O)CCCCCCCC(=O)OCCCCCC", "Potency": "inactive"},
      {"molecule": "Cc1ccccc1N=C(N)N=C(N)N", "Potency": "inactive"}
    ]}
  ]
}
